In PubChem BioAssay (NCI):
Compounds without any hit were thinned out: in the full panel of roughly 83,000, 20% have a hit.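 Results are percent growth after 48 hours of single-concentration exposure. 100 means growth as in untreated cells, lower positive values show inhibition; negative values down to -100 show cell death.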 Values without a mark were called inactive. Active and inactive are the calls of the source. The calls were made as follows: active = growth percent below 10; inactive = the rest.

The compounds below were run on CAKI-1 renal (assay: NCI-60 one-dose screen, 48 h (100 = growth as untreated, 0 = no growth, -100 = all killed)). Conditions: 10 µM unless noted.

SMILES	growth
OCCN1CCN(c2nc(Nc3ccc(-c4nc5ccccc5[nH]4)cc3)c3cn[nH]c3n2)CC1	-97.3% (active)
C=CCSSc1ncnc2c1ncn2C1OC(CO)C(O)C1O (stereo not drawn)	-2.6% (active)
COc1ccc(C(=O)c2sc3nc4c(c(-c5cccnc5)c3c2N)CCCC4)cc1OC	82.8%
CSc1nc(NCCO)c(C#N)c(-c2cccc([N+](=O)[O-])c2)n1	83.9%
OCCNc1nccc(N2CCN(c3ccnc4cc(Cl)ccc34)CC2)n1	77%
COc1ccc(C(=O)c2sc3nc(C)cc(C)c3c2N)cc1OC	99.5%
COc1cccc(/C=N/NC(=O)c2ccccc2Nc2ccnc(C(F)(F)F)c2)c1O	-2.16% (active)
C=CCSSC1N=CNc2nc[nH]c21 (stereo not drawn)	9.26% (active)
Fc1ccc(CNc2cccc3[nH]c(C(F)(F)F)nc23)cc1	81.2%
O=C(N/N=C/c1ccccc1O)c1ccccc1Nc1ccnc(C(F)(F)F)c1	-15.9% (active)
COc1ccc(-c2cc(=O)c3c(OC)c4ccoc4cc3o2)cc1	103%
COc1ccc(CN2c3ccccc3Oc3ccccc32)cc1F	59.3%
CC[C@H]1OC(=O)[C@H](C)[C@@H](O[C@H]2C[C@@](C)(OC)[C@@H](O)[C@H](C)O2)[C@H](C)[C@@H](O[C@@H]2O[C@H](C)C[C@H](N(C)C)[C@H]2O)[C@](C)(O)C[C@H](C)CN(C)[C@H](C)[C@@H](O)[C@]1(C)O	96.6%
Cc1nc(Nc2ccc(F)c(Cl)c2)sc1C(=O)O	8.86% (active)
Cc1cc(Nc2ccc(C)c(Cl)c2)n2nc(C(F)(F)F)nc2n1	-35.5% (active)
COc1ccc(CCNc2nc(SC)nc(-c3cccc([N+](=O)[O-])c3)c2C#N)cc1OC	78%
FC(F)(F)c1nc2c(NCc3ccc(-c4ccccc4)cc3)cccc2[nH]1	73.7%
CCN(CC)c1ccc(-c2cc(-c3cc(OC)c(OC)c(OC)c3)nc(N3CCOCC3)c2C#N)cc1	1.28% (active)
NC(=NCCCOc1ccc(Cl)cc1)Nc1ccc(C(F)(F)F)cc1	60.5%
NC(=NCCCC1(c2ccccc2)CCCC1)Nc1ccc(Cl)cc1	64.9%
O=c1nc2oc3ccc4ccccc4c3cc-2s1	22.1%
COc1cccc2c1C(=O)c1c(O)c3c(c(O)c1C2=O)C[C@](O)(C(=O)CO)C[C@H]3O[C@@H]1C[C@@H](NC(=O)CCCCCN(C)C2(c3ccc(F)cc3)CC3CCC2C3)[C@H](O)[C@@H](C)O1 (stereo partly drawn)	52.6%
N#Cc1cnn(-c2nc3c(Cl)cccc3s2)c1N	82.8%

These compounds were tested on A498 renal in the same assay as above. Conditions: 10 µM unless noted.

SMILES	growth
OCCN1CCN(c2nc(Nc3ccc(-c4nc5ccccc5[nH]4)cc3)c3cn[nH]c3n2)CC1	-78.8% (active)
COc1cc(-c2nc3ccccc3[nH]2)ccc1OCC(=O)N=Nc1c(O)[nH]c2ccc(Cl)cc12	81.8%
C=CCSSc1ncnc2c1ncn2C1OC(CO)C(O)C1O (stereo not drawn)	43.3%
COc1cc(Nc2cc(C)nc(N3CCN(c4ccnc5cc(Cl)ccc45)CC3)n2)cc(OC)c1	-12.5% (active)
CCN1CCN(c2nc(NCCNc3ccnc4cc(Cl)ccc34)c3ccccc3n2)CC1	77.1%
COc1ccc(C(=O)c2sc3nc4c(c(-c5cccnc5)c3c2N)CCCC4)cc1OC	48.1%
CSc1nc(NCCO)c(C#N)c(-c2cccc([N+](=O)[O-])c2)n1	72.6%
CN1CCN=C1c1ccc(NC(=O)c2ccc(C(=O)Nc3ccc(C4=NCCN4C)cc3)cc2)cc1	117%
OCCNc1nccc(N2CCN(c3ccnc4cc(Cl)ccc34)CC2)n1	15.5%
COc1ccc(C(=O)c2sc3nc(C)cc(C)c3c2N)cc1OC	87.5%
COc1cccc(/C=N/NC(=O)c2ccccc2Nc2ccnc(C(F)(F)F)c2)c1O	-13% (active)
C=CCSSC1N=CNc2nc[nH]c21 (stereo not drawn)	50.1%
Fc1ccc(CNc2cccc3[nH]c(C(F)(F)F)nc23)cc1	39.7%
CCCCCCN(CCCCCC)C(=N)c1ccnc2ccccc12	37.2%
COc1ccc(C(=S)N2CCN(c3cccc(Cl)c3)CC2)cc1	106%
O=C(N/N=C/c1ccccc1O)c1ccccc1Nc1ccnc(C(F)(F)F)c1	-5.76% (active)
COc1ccc(-c2cc(=O)c3c(OC)c4ccoc4cc3o2)cc1	121%
COc1ccc(CN2c3ccccc3Oc3ccccc32)cc1F	54.3%

SMILES	growth
C=CC(=O)Nc1cccc(-c2nc(SC)nc(NCCc3ccc(OC)c(OC)c3)c2C#N)c1	18.5%
Cc1nc(Nc2ccc(F)c(Cl)c2)sc1C(=O)O	-26.2% (active)
O=C(Nc1cccc2[nH]c(C(F)(F)F)nc12)c1ccc(-n2cnnn2)cc1	83.1%
Cc1cc(Nc2ccc(C)c(Cl)c2)n2nc(C(F)(F)F)nc2n1	91.9%
CCOc1cc2c(cc1OCC)C(c1cc(OC)c(O)cc1Cl)NCC2 (stereo not drawn)	93.7%
COc1ccc(CCNc2nc(SC)nc(-c3cccc([N+](=O)[O-])c3)c2C#N)cc1OC	94.8%
FC(F)(F)c1nc2c(NCc3ccc(-c4ccccc4)cc3)cccc2[nH]1	48.7%
CCN(CC)c1ccc(-c2cc(-c3cc(OC)c(OC)c(OC)c3)nc(N3CCOCC3)c2C#N)cc1	34.5%
NC(=NCCCOc1ccc(Cl)cc1)Nc1ccc(C(F)(F)F)cc1	35%
NC(=NCCCC1(c2ccccc2)CCCC1)Nc1ccc(Cl)cc1	83.1%
O=C1c2cc3c(cc2-c2c1c1cc(F)c(F)cc1c(=O)n2CCCn1ccnc1)OCO3	-74.1% (active)
CSc1ccc(-c2ccccc(=O)c2O)cc1	36.2%
O=c1nc2oc3ccc4ccccc4c3cc-2s1	-1.24% (active)
O=C1c2ccccc2OC=C(c2ccccc2)N1CCCCNc1ccc(S(=O)(=O)Nc2ncccn2)cc1	80.2%
C=C(C)C(=O)Nc1ccc(NC(C)C)cc1	101%
COc1cccc2c1C(=O)c1c(O)c3c(c(O)c1C2=O)C[C@](O)(C(=O)CO)C[C@H]3O[C@@H]1C[C@@H](NC(=O)CCCCCN(C)C2(c3ccc(F)cc3)CC3CCC2C3)[C@H](O)[C@@H](C)O1 (stereo partly drawn)	54.6%
N#Cc1cnn(-c2nc3c(Cl)cccc3s2)c1N	97.1%
